# Bioassay records: PubChem BioAssay, Paczesny and Yang Labs, IUPUI and University of Michigan
# The full list was thinned out, with hits kept by preference.
# ST2 inh – blocks human ST2 binding to IL-33; AlphaLISA ST2-Fc/biotin-IL-33 interaction, 1 h; inhibition, % for hits at 17 µM; 78,000 tested, 2.3% active; AID 1259354; in the data active = inhibition above about 30%
# Target sequence (Q01638 whole entry, looked up): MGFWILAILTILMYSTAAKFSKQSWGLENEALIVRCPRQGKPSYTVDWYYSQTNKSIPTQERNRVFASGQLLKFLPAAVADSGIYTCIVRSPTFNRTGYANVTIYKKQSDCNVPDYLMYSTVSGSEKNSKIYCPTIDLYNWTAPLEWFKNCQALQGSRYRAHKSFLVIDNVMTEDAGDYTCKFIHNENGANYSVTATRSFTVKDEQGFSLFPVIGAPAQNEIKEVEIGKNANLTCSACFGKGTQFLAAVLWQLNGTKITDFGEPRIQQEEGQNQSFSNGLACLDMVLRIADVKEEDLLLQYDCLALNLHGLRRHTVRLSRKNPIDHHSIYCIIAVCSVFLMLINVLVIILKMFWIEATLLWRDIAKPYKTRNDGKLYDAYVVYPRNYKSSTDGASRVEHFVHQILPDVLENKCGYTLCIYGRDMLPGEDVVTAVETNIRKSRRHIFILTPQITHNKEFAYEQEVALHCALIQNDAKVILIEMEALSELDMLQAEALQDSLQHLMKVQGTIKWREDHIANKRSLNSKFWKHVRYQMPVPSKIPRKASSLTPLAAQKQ
# Starred values were filed as active, the others as inactive; i = inactive; ! = not active in a repeat.
SMILES,ST2 inh
Cc1ccccc1-c1nc2cc(N=Cc3cc([N+](=O)[O-])ccc3O)ccc2o1,i
COc1ccc(S(=O)(=O)N=C2C=C(Nc3ccccc3)C(=O)c3ccccc32)cc1,85%*
O=[N+]([O-])c1ccccc1CN1C[C@H](O)C[C@H]1c1nc(Cc2ccc(F)cc2Cl)no1,i
C=CCN(Cc1ccccc1C)C(=O)[C@H](N)C1CCCCC1,i
CN1C[C@@H](NC(=O)c2ccc(F)cc2)C[C@H]1c1nc(-c2ccccc2)no1,i
CCOc1ccc2c3c(c(=O)oc2c1)CCC3,i
CNCC(=O)NC(C)c1nc2c(s1)CCCC2 (configuration not stated),i
CN(C)CC1(O)CCN(C(=O)c2cccc3cc[nH]c23)C1 (configuration not stated),i
COc1ccc(S(=O)(=O)N2CCC(C(=O)O)CC2)cc1,i
Cc1ncc2c(c1CNC(=O)/C=C/c1cccs1)CCN(C(=O)COc1ccccc1)C2,i
COC(=O)c1c(NC(=O)COc2ccc(C(C)(C)C)cc2)sc2c1CCC2,i
Cc1ccccc1CSC1=NCCN1C(=O)c1ccc2c(c1)OCO2,i
O=C(Nc1ccc(CN2CCCC2)cc1)c1cc(F)c(F)cc1Cl,i
Cc1ccc2cc(C3(O)CCN(C(=O)COc4cccnc4)CC3)ccc2n1,i
O=C1CSC(c2ccc(Cl)cc2Cl)N1c1cccc(F)c1 (configuration not stated),i
COc1ccc2c(=O)c(-c3ccccc3Cl)c(C(F)(F)F)oc2c1,i
Cc1cc(N(C)C)nc(Nc2ccc(NC(=O)c3c(F)cccc3F)cc2)n1,i
CC(=O)Nc1ccc(NC2=CC(=NS(=O)(=O)c3ccc(C)cc3)c3ccccc3C2=O)cc1,48%*
Cc1ccccc1-c1cc(O)c2c(c1)CN(c1cc(C(C)C)ncn1)CCO2,i
CC1CN(C(=O)c2cccc(F)c2)C(C)CN1C(=O)c1cccc(F)c1 (configuration not stated),85%*
CCN1C(=O)/C(=C2/Sc3ccc(OC)cc3N2C)SC1=Nc1ccc(C(C)=O)cc1,i
C=CCN1C(=Nc2cccnc2)SCC1(O)c1ccc(C)cc1 (configuration not stated),59%*
CN(CCNC(=O)c1cn(C)c(=O)c2c1c1ccccc1n2C)Cc1ccccc1,i
N#CC1=C(N)n2c(s/c(=C\c3ccco3)c2=O)=C(C#N)C1c1ccco1 (configuration not stated),37%*
COc1ccc(Cl)cc1NC(=O)c1cc2c(=O)n3ccccc3nc2s1,37%*
SMILES,ST2 inh
NS(=O)(=O)c1ccc(CCNC(=O)CCN2C(=O)c3cccnc3Sc3ccccc32)cc1,i
CNC(=O)c1ccc(C)c([N+](=O)[O-])c1,i
O=C(CCN1C(=O)c2ccccc2C1=O)N1CCCCCC1,i
OC1(c2cccc(C(F)(F)F)c2)CCN(Cc2ncccc2F)CC1,i
CCN1/C(=c2/sc3nc4ccccc4n3c2=O)Sc2ccc(OC)cc21,i
O=C(NCCc1nc2cccnc2n1-c1ccccc1)Nc1cccc(Cl)c1,i
O=C(C1CC1)N1CCc2cc(S(=O)(=O)Nc3cccc(Cl)c3)ccc21,i
CCCCOC(=O)Nc1ccc(Cl)cc1,i
CCSc1nc2c(c(=O)[nH]1)C(c1ccc(N(C)C)cc1)C1=C(CCCC1=O)N2 (configuration not stated),i
Fc1cccc(-c2nnc3n2N=C(c2ccc(Cl)s2)CS3)c1,30%*
COc1ccc(CC(=O)Nc2ccc(C)c([N+](=O)[O-])c2)cc1,i
CCCOc1ccc2oc(=O)c3c(c2c1)CCCN3C(=O)CN1CCCCCC1,i
COc1ccc(C=Nc2ccc3oc(-c4ccncc4)nc3c2)cc1Cl,33%*
O=C(O)c1cc(-c2c[nH]c3ccccc23)n[nH]1,i
O=C(O)CCC(C(=O)O)N1C(=O)c2ccccc2C1=O (configuration not stated),i
CCC(Nc1cccc(OC)c1)C(=O)NCC1CCOCC1 (configuration not stated),i
CC(C)c1cc(C(=O)NCc2cccnc2N2CCc3ccccc3C2)n[nH]1,i
Cc1ccc(Sc2c(C)nn(C(=O)CNS(=O)(=O)c3ccc(Cl)cc3)c2C)cc1,i
Oc1ccccc1-c1nnc2n1N=C(c1ccc(Cl)cc1)CS2,i
CCCCn1c(CN2CCCCC2CC(=O)OCC)cnc1S(=O)(=O)CC (configuration not stated),i
CC1(C)CC(NC(=O)CC2CCCCC2)CC(C)(C)N1,34%*
CCOc1ccc(/C=C2\C(=O)NN(c3cccc(Br)c3)C2=O)cc1OCC,i
OCCNc1ncnc2oc(-c3ccccc3)c(-c3ccccc3)c12,35%*
O=C(CN(c1ccccc1F)S(=O)(=O)c1ccccc1)Nc1cccnc1,i
CC(=O)N1c2ccccc2NC2=C(C(=O)CC(c3ccccc3F)C2)C1c1ccccc1 (configuration not stated),i
SMILES,ST2 inh
COc1ccccc1OCC(=O)Nc1c(C(=O)Nc2ccccc2F)oc2ccccc12,i
COC(=O)c1c(NC(=O)c2sc3ccccc3c2Cl)sc2c1CCN(C)C2,37%*
O=C(c1cc([N+](=O)[O-])ccc1Cl)n1nnc2ccccc21,i
O=C(CN1C(=O)/C(=C\c2ccc(Cl)cc2)Sc2ccccc21)NCCN1CCOCC1,30%*
COc1ccc(CNC(=O)CC[C@@H]2CNC(=O)[C@@H]3C[C@H](NC(=S)Nc4ccccc4)CN23)cc1,i
Cc1ccccc1C1C(C#N)=C(N)OC2=C1C(=O)CC(C)(C)C2 (configuration not stated),i
COc1cc(C2N(Cc3ccccc3)CCN2Cc2ccccc2)ccc1O,i
Nc1ccc2oc(-c3cc(F)c(F)cc3Cl)nc2c1,i
O=C(Nc1nc(-c2ccccc2)cs1)c1ccccc1,i
O=[N+]([O-])c1cccc(-c2noc([C@@H]3C[C@@H](O)CN3Cc3ccc(CO)o3)n2)c1,58%*
O=C(CN1C(=O)c2ccccc2S1(=O)=O)NC(Nc1ccccc1)C(Cl)(Cl)Cl (configuration not stated),i
O=[N+]([O-])c1cc(C(F)(F)F)ccc1NCCc1ccccc1,33%*
CC(=O)c1cccc(N2COc3ccc(Br)cc3C2)c1,i
CC(C)c1cc(CNC(=O)c2cn(Cc3c(F)cccc3F)nn2)on1,i
CC(=O)Oc1ccc2c(=O)c(Oc3ccccc3)c(C)oc2c1OC(C)=O,i
O=C(CSc1ccc2nnc(-c3cccnc3)n2n1)N1CCCCC1c1ccc(F)cc1 (configuration not stated),i
O=C(c1ccc(S(=O)(=O)N2CCCC2)cc1)N1CCN=C1SCc1ccc(Cl)cc1,i
COc1ccc(N2C(=O)C3CCCN3C2c2ccc(Br)cc2)cc1Cl (configuration not stated),i
Cc1cc(C)n(-c2ccc(C(F)(F)F)cc2[N+](=O)[O-])n1,i
CN1CCN(c2nc3c(=O)[nH]cnc3n2C2OC(CO)C(O)C2O)CC1 (configuration not stated),i
Brc1ccccc1CN1CCN(c2ncccn2)CC1,i
COc1cccc(N2C(=O)NC3CC2(C)Oc2ccc(Br)cc23)c1 (configuration not stated),i
O=C(Cn1cnc2c(cnn2-c2ccccc2)c1=O)Nc1cccc(Cl)c1,i
COc1cc(NC(=O)N2C[C@@H]3C[C@H](C2)c2ccc(NS(=O)(=O)c4ccc(C)cc4)c(=O)n2C3)cc(OC)c1,i
CCOC(=O)C1C(=O)C=C(c2cccc(OC)c2)CC1c1ccc(OC)c(OC)c1 (configuration not stated),i
CC(C)c1ccc(S(=O)(=O)Nc2ccc3oc(=O)sc3c2)cc1,i
CN(C)c1ccc(C(=O)N[C@H]2C[C@@H](c3nc(-c4cccnc4)no3)N(C)C2)cc1,58%*
